Experimental data reported in PubChem BioAssay (Tox21).
Records with an inconclusive call do not appear. A call without a number means that no potency is given here. Activity calls are given as the source filed them. Calls come from the whole dose curve; as a rule, active = well fitted inhibition curve with a large enough effect in the repeat runs; inconclusive = weak or mixed curves; inactive = no such curve, though single readings can be large or run the other way.

The compounds below were run against Cytochrome P450 3A4 (Homo sapiens) (UniProt P08684) (assay: Cytochrome P450 Family 3 Subfamily A Member 4 (CYP3A4) small molecule antagonists: luciferase reporter qHTS assay (AID 1671201; note: nearly all actives have a fitted effect of over 50% in size)). Conditions: P450-Glo CYP3A4 enzyme, luciferin luminescence, 1 h; series mostly up to 115 µM.
How it was run: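 Recombinant human CYP3A4 converts a proluciferin substrate to luciferin over 1 h at room temperature after NADPH regeneration solution is added (compound preincubated 10 min); detection reagent stops reaction, luminescence read 20 min later as relative units.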
Potency is the fitted concentration of half-maximal effect.

Cytochrome P450 3A4 (Homo sapiens), sequence (P08684 whole entry, looked up): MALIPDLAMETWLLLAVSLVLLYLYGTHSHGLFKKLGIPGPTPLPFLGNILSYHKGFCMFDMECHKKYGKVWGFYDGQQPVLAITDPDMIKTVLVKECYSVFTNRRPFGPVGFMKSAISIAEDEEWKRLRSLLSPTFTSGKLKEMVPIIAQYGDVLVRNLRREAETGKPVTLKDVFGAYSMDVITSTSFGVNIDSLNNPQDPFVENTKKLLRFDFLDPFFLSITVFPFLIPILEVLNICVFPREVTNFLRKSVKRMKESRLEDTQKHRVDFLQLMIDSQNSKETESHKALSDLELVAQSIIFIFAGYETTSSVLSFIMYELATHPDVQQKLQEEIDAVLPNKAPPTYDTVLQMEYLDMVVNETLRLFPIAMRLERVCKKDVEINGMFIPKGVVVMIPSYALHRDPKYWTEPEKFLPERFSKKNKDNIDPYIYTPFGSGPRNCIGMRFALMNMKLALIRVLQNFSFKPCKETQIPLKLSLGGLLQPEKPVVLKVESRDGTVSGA

Q: With `CC(=O)N/N=C/c1ccc([N+](=O)[O-])o1` as the compound, how does the Potency read?
A: Its Potency is “inactive”.

Q: `COC(=O)c1nc(Cl)c(Cl)nc1N` was tested. Which Potency did it give?
A: Its Potency is “inactive”.

Q: Which Potency does the source give for `CC(O)c1ccccc1` (configuration not stated) here?
A: The Potency was “inactive”.

Q: Which Potency does the source give for `CCC1CO1` (configuration not stated) here?
A: Its Potency is “inactive”.

Q: For `C=CC(C)(CCC=C(C)C)OC(=O)CC(C)C` (configuration not stated), which Potency is on record?
A: Its Potency is 35.6 µM (active).

Q: For `COc1cc(Nc2c(C#N)cnc3cc(OCCCN4CCN(C)CC4)c(OC)cc23)c(Cl)cc1Cl`, which Potency is on record?
A: Its Potency is “inactive”.

Q: With `c1cc(N(CC2CO2)CC2CO2)ccc1Cc1ccc(N(CC2CO2)CC2CO2)cc1` (configuration not stated) as the compound, how does the Potency read?
A: The Potency was 12.6 µM (active).

Q: With `CC1=C(Br)C(=O)C(Br)=C/C1=C(/c1ccccc1S(=O)(=O)O)c1cc(Br)c(O)c(Br)c1C` as the compound, how does the Potency read?
A: Its Potency is 24.2 µM (active).

Q: For `CCCCC(CC)CN` (configuration not stated), which Potency is on record?
A: The Potency was “inactive”.

Q: `N#CCCN(CCO)CCO` was tested. Which Potency did it give?
A: The Potency was “inactive”.

Q: How did the Potency turn out when `N#CCc1ccc(Cl)cc1Cl` was run?
A: The Potency was “inactive”.

Q: For `CCOC(=O)/C=C/C(=O)OCC`, which Potency is on record?
A: Its Potency is “inactive”.

Q: `CCCCCCC(C)(C)C(=O)O` was tested. Which Potency did it give?
A: Its Potency is “inactive”.

Q: `C=C(C)CCCC(C)CCO` (configuration not stated) was tested. Which Potency did it give?
A: The Potency was 28.3 µM (active).

Q: Which Potency does the source give for `c1ccc2c(c1)CCc1ccccc1N2` here?
A: Its Potency is “inactive”.

Q: With `CCc1ccccc1` as the compound, how does the Potency read?
A: The Potency was “inactive”.

Q: For `CCCC(=O)C(=O)O`, which Potency is on record?
A: The Potency was “inactive”.

Q: With `CCC(OCCCOC)OC(C)=O` (configuration not stated) as the compound, how does the Potency read?
A: Its Potency is “inactive”.

Q: For `Cc1cc(C)c(N)cc1C`, which Potency is on record?
A: The Potency was 35.5 µM (active).

Q: Which Potency does the source give for `CN1C(C(=O)Nc2ccccn2)=C(O)c2sccc2S1(=O)=O` here?
A: Its Potency is “inactive”.

Q: Which Potency does the source give for `NC(=O)c1ccncc1` here?
A: The Potency was “inactive”.

Q: Which Potency does the source give for `COC(=O)CCS` here?
A: Its Potency is “inactive”.

Q: With `CC(C)(c1ccccc1)c1ccccc1` as the compound, how does the Potency read?
A: Its Potency is “inactive”.

Q: `O=C(OC(=O)c1ccccc1)c1ccccc1` was tested. Which Potency did it give?
A: The Potency was “inactive”.

Q: How did the Potency turn out when `Cc1cscn1` was run?
A: The Potency was “inactive”.

Q: Which Potency does the source give for `CCCCCC#CC(=O)OC` here?
A: The Potency was “inactive”.

Q: Which Potency does the source give for `O=[N+]([O-])c1cc(C2CCCCC2)c(O)c([N+](=O)[O-])c1` here?
A: The Potency was “inactive”.
